An excerpt weighted towards active compounds, which were near 2.9% of everything screened.
D3 antag = antagonists of human D3 dopamine receptor; max response, negative = inhibition, %; D3R cells, DiscoveRx beta-arrestin luminescence, antagonist mode; hits give low values; AID 652054; actives 2.5% (n = 360,000); in the data active = max response below about -50%; inconclusive = no clear call, values can overlap the other calls; also: % is scaled to controls: 0 for no effect and ±100 for the full control effect
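Cells expressing the human receptor were seeded at 1500 cells/well, incubated overnight at 37 degrees C in 5% CO2, then exposed to library compounds with dopamine controls for 90 minutes at 37 degrees C before luminescent detection.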
B2AR arrestin = agonists driving beta-arrestin recruitment to human beta2-adrenergic receptor. Potency, µM (top dose mostly 46.1 µM), inactives show at the highest dose activation, usual class: activators. AID 492947. beta-arrestin recruitment to beta2AR, cell-based reporter. actives 0.02% (n = 330,000). P07550; active = well fitted activation curve with a large enough effect; inconclusive = small, poorly fitted or top-dose-only effect;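 also: potency is read from the fitted curve at half-maximal effect; 0% = DMSO controls and full agonism = EC100 isoproterenol or metaproterenol; nearly all actives have a fitted effect of over 65% in size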
D3 ag = agonists of human D3 dopamine receptor. actives 0.58% (n = 410,000). max activation, %. D3R DiscoveRx beta-arrestin cells, luminescence, 90 min. P35462; in the data active = max activation above about 30%; also: 0% is about no effect
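Agonist mode: compounds and dopamine controls were applied to plated cells for 90 min at 37 degrees C after an overnight attachment at 1500 cells/well. Luminescent read-out followed 30 - 60 minutes at room temperature with DiscoveRx detection reagent.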
TSHR antag = antagonists of human thyroid stimulating hormone receptor | P16473 | TSHR-expressing cells, TSH-stimulated cAMP HTRF, 2 h; hits give low values | activity change, negative = inhibition, % at 11.5 µM | actives 0.2% (n = 330,000);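 active = activity change below a set negative limit, meaning inhibition stronger than a set level, cut at about -70% in these data; inconclusive = activity change between two set negative limits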; also: % is scaled to controls: 0 for no effect and ±100 for the full control effect
Target sequence (P16473 whole entry, looked up): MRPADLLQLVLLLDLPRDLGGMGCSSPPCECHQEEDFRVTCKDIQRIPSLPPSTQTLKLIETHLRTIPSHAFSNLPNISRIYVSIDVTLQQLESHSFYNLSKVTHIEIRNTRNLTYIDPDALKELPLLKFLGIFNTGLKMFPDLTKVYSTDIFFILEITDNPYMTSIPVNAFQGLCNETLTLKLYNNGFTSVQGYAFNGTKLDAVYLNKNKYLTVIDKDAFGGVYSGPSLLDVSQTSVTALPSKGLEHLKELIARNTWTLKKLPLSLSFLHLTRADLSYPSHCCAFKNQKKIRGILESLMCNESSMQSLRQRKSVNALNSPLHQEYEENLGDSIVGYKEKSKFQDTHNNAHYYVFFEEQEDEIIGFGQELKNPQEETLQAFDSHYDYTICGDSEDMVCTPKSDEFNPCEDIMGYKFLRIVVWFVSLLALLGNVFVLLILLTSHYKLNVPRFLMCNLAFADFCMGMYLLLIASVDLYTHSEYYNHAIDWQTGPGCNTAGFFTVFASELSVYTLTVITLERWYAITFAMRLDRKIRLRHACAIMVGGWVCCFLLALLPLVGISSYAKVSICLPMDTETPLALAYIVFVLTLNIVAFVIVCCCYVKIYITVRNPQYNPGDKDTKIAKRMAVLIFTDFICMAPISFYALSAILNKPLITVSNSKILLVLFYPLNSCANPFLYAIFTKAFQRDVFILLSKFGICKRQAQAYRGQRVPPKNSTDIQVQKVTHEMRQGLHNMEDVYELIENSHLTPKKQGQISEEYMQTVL
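Freshly harvested TSHR cells receive pin-tooled compound, then EC80 TSH at 4nM final. After 2 hours at 37 deg C, antibody in lysis buffer and cAMP-d2 are added; 30 minutes at ambient temperature precede the HTRF read.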
* hit, by the source's call; ? = inconclusive; · = no result given; ! = a repeat was not active.

SMILES | D3 antag | B2AR arrestin | D3 ag | TSHR antag
CN1CCN(CCCN2c3ccccc3Sc3ccc(C(F)(F)F)cc32)CC1 | -104*! | 4% | -14 | -11
COc1ccc(-c2cc(C(=O)Nc3c(C(=O)c4ccc(C)cc4)oc4ccccc34)no2)cc1 | · | · | -21 | ·
Cc1cn([C@@H](CCCCNC(=O)OC(C)(C)C)C(=O)NCCCCCCCCCCC(=O)N2CCN(C(=O)OC(C)(C)C)CC2)nn1 | 89 | 0% | 66* | ?
COc1ccc(NC(=O)c2ccccn2)cc1S(=O)(=O)N1CCOCC1 | ? | -1% | -11 | 3
CCN(CC)CCNC(=O)C12CC3CC(C)(CC(C)(C3)C1)C2 | -29 | 0% | -26 | 31
CCOC(=O)c1c(C)n(C)c2ccc(OCC(O)CN3CCCCCC3)cc12 (stereo not given) | ? | 0% | -9 | 3
CCOCCCn1c(SCC(=O)NCc2ccccc2)nc2c(sc3ccccc32)c1=O | · | · | -14 | ·
Cc1cccc(CC(=O)NC2CC(=O)N(c3ccccc3)C2)c1 (stereo not given) | · | · | 1 | ·
O=C(C1CC1)N1CCN(c2nc3ccc(F)cc3s2)CC1 | · | · | 4 | ·
CC(=O)CCC(=O)O | · | · | 0 | ·
O=C(CCS(=O)(=O)c1nc(-c2ccc3c(c2)OCO3)cc(C(F)(F)F)n1)Nc1ccc(F)c(Cl)c1 | · | · | -24 | ·
O=C(CN1CCN(Cc2ccccc2)CC1)NC(=O)NC1CCCCC1 | -2 | -1% | -1 | -3
COc1ccc(NC(=S)N(CCCN2CCC(C)CC2)Cc2cccs2)cc1 | -58* | 3% | -7 | 24
CCOc1cc(/C=C2\CCCC(C(=O)C(F)(F)F)=C2O)ccc1O | -52* | 3% | -25 | 3
CCOC(=O)C1CCN(CC(=O)Nc2c(C(=O)OC)[nH]c3ccc(Cl)cc23)CC1 | -3 | 0% | 13 | -26
CC(Oc1ccc(F)cc1)C(=O)N(Cc1ccccc1)c1c(N)n(Cc2ccccc2)c(=O)[nH]c1=O (stereo not given) | 17 | 0% | 5 | -4
CC(C)C[C@H](NC(=O)c1nc[nH]c1C(=O)NCc1ccccc1)C(=O)OCc1ccccc1 | -53* | 1% | -4 | -5
C[C@@H]1NC(=O)[C@@H](N)CNC(=O)[C@H](C2CCNC(N)=N2)NC(=O)/C(=C/NC(N)=O)NC(=O)[C@H](CNC(=O)C[C@@H](N)CCCN)NC1=O (stereo not given in full) | · | · | -12 | ·
CC(=O)Oc1ccccc1C(=O)C=Cc1cccc([N+](=O)[O-])c1 | -56* | · | -20 | ·
Cc1ccc(OCCN2CCN(C(=O)CCC(=O)Nc3nnc(CC(C)C)s3)CC2)cc1 | 10 | -1% | 72* | -8
COc1ccc(/C=C/C(=O)NC(=S)N2CCOCC2)cc1 | -11 | 0% | 0 | -1
COc1cc(/C=C/c2ccc3cccc(O)c3n2)cc(OC)c1OC | -64* | 1% | -27 | -3
CCc1ccc(NC(=S)N(CCCN2CCOCC2)Cc2ccco2)cc1 | -30 | -1% | -16 | 0
CC(=O)n1cc(N(C(=O)CCl)c2ccc(Cl)cc2)c2ccccc21 | -58* | -1% | -9 | -16
Cc1cccc(N2CCN(C(=O)c3sc4nc5n(c(=O)c4c3C)CCC5)CC2C)c1 (stereo not given) | · | · | -4 | ·
SMILES | D3 antag | B2AR arrestin | D3 ag | TSHR antag
Cc1ccc2[nH]c3c(c2c1)CNCC3 | -58* | -1% | -22 | -3
c1ccc(-c2cc(-c3cc(-c4ccccc4)on3)no2)cc1 | 14 | · | 5 | ·
COC(=O)c1c(SC)nc2ccccc2c1OCc1ccc(C)cc1 | · | · | 40* | ·
O=C(NC(=S)Nc1ccc(CN2CCOCC2)cc1)c1ccc([N+](=O)[O-])cc1Cl | -78* | 0% | -16 | 0
CN1CCC(=C2c3ccccc3CC(=O)c3sccc32)CC1 | -98* | -2% | -21 | -9
CCN(CC)c1ccc2cc(C=O)c(=O)oc2c1 | -55* | · | -5 | ·
CN1CCN(c2nc(-c3cccnc3)nc3ccccc23)CC1 | ? | 0% | 1 | ·
Cc1ccc2nc(CN3CCN(C(=O)Nc4ccc(F)cc4)CC3)oc2c1 | · | · | 5 | ·
OCc1cnc(SCc2cccc(F)c2)n1Cc1ccc(F)cc1 | · | · | -16 | ·
O=C1c2ccccc2S(=O)(=O)c2cc(C(=O)N3CCN(c4ccc(Cl)cn4)CC3)ccc21 | 22 | · | 44* | ·
Cc1ccc(CSc2nc3ccc(NC(=O)COc4ccccc4)cc3s2)cc1 | · | · | 6 | ·
Cc1ccc(S(=O)(=O)N2CCOCC2)cc1NC(=O)CN1CCN(c2ccc(O)cc2)CC1 | 8 | 0% | 3 | -9
CCCCOC(=O)c1ccc(Nc2ncnc3nc[nH]c23)cc1 | -22 | 0% | -1 | 1
CCCN(CCC)C(=O)CSc1nnc2cc(C)c3ccccc3n12 | · | · | 4 | ·
Cc1onc(C(=O)NN)c1-c1csc(COc2ccc(Cl)cc2)n1 | 4 | 0% | 44* | -7
CCC(C)N=CC1=C(O)CC(c2ccccc2)CC1=O (stereo not given) | 3 | 0% | 7 | 3
CC(=O)c1cc(CN2CCN(Cc3ccc(C)cc3)C(CCO)C2)cs1 (stereo not given) | -86* | -1% | -4 | -4
Cc1ccc(CCNC(=O)c2cc3sccc3n2Cc2ccc(F)cc2)cc1 | · | · | -19 | ·
C=C1CCN([C@@H](Cc2ccccc2)C(=O)NCc2ccc(Cl)cc2)S(=O)(=O)c2ccccc21 | -56* | · | -21 | ·
CCOc1ccc(OCC(=O)Nc2c(C(=O)Nc3ccc(C)cc3)oc3ccccc23)cc1 | · | · | -10 | ·
O=C(N/N=C/C1CCCCC1)c1ccccc1-n1cccc1 | 2 | 0% | 36* | 5
C=CCn1c(CCNC(=O)c2ccc(Cl)c(Cl)c2)nnc1SCCOc1ccc(OC)cc1 | 6 | 0% | -15 | 4
O=C1CC(c2ccccc2)CC(O)=C1C=NCc1ccco1 (stereo not given) | -57* | 0% | -20 | -3
CN(C)CC1CCCCC1C1(O)c2ccccc2CSc2sccc21 (stereo not given) | -73* | 0% | 1 | 0
Cn1ncc(C(=O)N2CCN(c3ccc(F)cc3)CC2)c1C1CCN(C(=O)OC(C)(C)C)CC1 | · | · | 8 | ·
CCc1cccc(C)c1NC(=O)c1cn2c3c(ccc(Cl)c3c1=O)OC(C)C2 (stereo not given) | · | · | -3 | ·
O=C(c1ccco1)N1CCN(C(=O)c2cnn(-c3cccc(F)c3)c2C2CCNCC2)CC1 | 1 | 0% | 84*! | 6
CC(C)Oc1cccc(C(=O)NC(=S)Nc2ccc(Cl)c(C(=O)O)c2)c1 | -88* | 0% | -1 | -11
COc1ccccc1CN1CCN(C(=O)c2ccco2)CC1 | 19 | -1% | 32* | 7

Screening results as filed in PubChem BioAssay.
